Values joined by “and” are separate entries in the source; they are usually repeats but may differ in a detail not shown here. Equal entries are not always repeated. Inconclusive results are not listed. A call without a number means that no potency is given here. Active and inactive are the calls of the source. Unless noted, calls follow the shape of the dose curve; as a rule, active = well fitted curve in the direction sought with a large enough effect in the repeat runs; inconclusive = weak or mixed curves; inactive = no such curve, though single readings can be large; an effect the other way counts as inactive or inconclusive.
Tests used:
[1] = A CellTox Green Cytotoxicity Assay to monitor cytotoxicity in HepG2 cells - 0 hour (AID 1224882); also: nearly all actives have a fitted effect of over 35% in size
Summary of the method: (§1)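 First, HepG2 cells (600/well) mixed with reagent were plated; second, after 5 h at 37 C they received compounds via pintool; third, fluorescence was measured at 0 h through 40 h at 8 h intervals.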

[2] = A CellTox Green Cytotoxicity Assay to monitor cytotoxicity in HepG2 cells - 32 hour (AID 1224883); also: nearly all actives have a fitted effect of over 50% in size; also: potency is read from the fitted curve at half-maximal effect
Summary of the method: as §1

[3] = qHTS RealTime-Glo MT Cell Viability Assay in HEK293 cells - 24 hour (AID 1224886); also: nearly all actives have a fitted effect of over 50% in size; also: potency is read from the fitted curve at half-maximal effect
Summary of the method: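 Quantitative high-throughput screen of the Tox21 10K library in HEK293: cells and RealTime-Glo reagents plated together, compound added at 5 h, luminescence monitored through 40 h at 37 C.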

[4] = qHTS RealTime-Glo MT Cell Viability Assay in HEK293 cells - 8 hour (AID 1224887); also: nearly all actives have a fitted effect of over 50% in size; also: potency is read from the fitted curve at half-maximal effect
Summary of the method: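 600 HEK293 cells per well, dispensed already mixed with RealTime-Glo MT reagents. Compound dosing came 5 h later. The same wells were read for luminescence at 0, 8, 16, 24, 32 and 40 h of exposure at 37 C.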

[5] = A CellTox Green Cytotoxicity Assay to monitor cytotoxicity in HEK293 cells - 16 hour (AID 1224888); also: nearly all actives have a fitted effect of over 35% in size
Summary of the method: (§2)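 Dead-cell fluorescence measured kinetically: asymmetric cyanine dye, HEK293, 600 cells/well, 5 h settle, 23 nL cpd/DMSO, 37 C, reads 0–40 h every 8 h.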

[6] = qHTS RealTime-Glo MT Cell Viability Assay in HepG2 cells - 0 hour (AID 1224889); also: nearly all actives have a fitted effect of over 50% in size; also: potency is read from the fitted curve at half-maximal effect
Summary of the method: (§3)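 Compound treatment began 5 h after plating HepG2 cells (600/well) with NanoLuc luciferase and prosubstrate. Plates stayed at 37 C for 40 h; luminescence was captured at six time points, 0 h through 40 h.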

[7] = A CellTox Green Cytotoxicity Assay to monitor cytotoxicity in HepG2 cells - 8 hour (AID 1224890); also: nearly all actives have a fitted effect of over 45% in size
Summary of the method: as §1

[8] = biological target: Estrogen receptor (Homo sapiens) (UniProt P03372); assay: qHTS assay to identify small molecule antagonists of the estrogen receptor alpha (ER-alpha) signaling pathway using the BG1 cell line in the presence of 0.1 nM 17-beta-estradiol (AID 1259244); also: nearly all actives have a fitted effect of over 50% in size; also: potency is read from the fitted curve at half-maximal effect
Summary of the method: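 Reporter is a stably transfected luciferase under four estrogen responsive elements in VM7Luc4E2 cells expressing native full-length ER-alpha; inhibition of 0.1 nM (final) 17beta-estradiol-driven signal over 22 h is read by luminescence.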

[9] = qHTS assay to identify small molecule HDAC inhibitors (AID 1259364); also: potency is read from the fitted curve at half-maximal effect;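 also: wild-type HCT-116 cells with endogenous class I/II HDAC activity; nearly all actives have a fitted effect of over 45% in size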
Summary of the method: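 Quantitative high-throughput format: overnight-seeded HCT-116 cells got compounds for 2 hr at 37C; HDAC-Glo I/II reagent added, 30 min RT, luminescence measured.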

[10] = qHTS assay to identify small molecule HDAC inhibitors - cell viability counter screen (AID 1259365)
Summary of the method: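 Following a 2hr exposure of overnight-plated wild-type HCT-116 cells to DMSO-delivered compounds, CellTiter-Glo was added and luminescence recorded after 30min at room temperature.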

[11] = qHTS assay to identify small molecule antagonists of the sonic hedgehog signaling (Shh) pathway - cell viability counter screen (AID 1259367); also: nearly all actives have a fitted effect of over 55% in size; also: potency is read from the fitted curve at half-maximal effect
Summary of the method: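 Conditioned medium drove Shh signaling in 3T3 Gli1-Luc cells exposed to compounds at 37C and 5% CO2. Viability was determined from CellTiter-Fluor fluorescence, with reagent incubated 1 hr after 23 hr of treatment.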

[12] = qHTS assay to identify small molecule agonists of the sonic hedgehog signaling (Shh) pathway (AID 1259368; calls by dose curve;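 also: NIH/3T3-derived 3T3Gli1-Luc cells carrying a stable Gli1-driven firefly luciferase reporter; series mostly up to about 92 µM; nearly all actives have a fitted effect of over 15% in size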)
Summary of the method: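 Quantitative high-throughput format using a Gli1-driven firefly luciferase reporter line derived from NIH/3T3 cells. After a 24 hr compound treatment at 37 C and 5% CO2, luminescence reported Gli1 response element activity.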

[13] = qHTS RealTime-Glo MT Cell Viability Assay in HepG2 cells - 16 hour (AID 1224885); also: nearly all actives have a fitted effect of over 50% in size; also: potency is read from the fitted curve at half-maximal effect
Summary of the method: as §3

[14] = qHTS assay to identify small molecule antagonists of the estrogen receptor alpha (ER-alpha) signaling pathway using the BG1 cell line in the presence of 0.1 nM 17-beta-estradiol - cell viability counter screen (AID 1259241); also: nearly all actives have a fitted effect of over 40% in size; also: potency is read from the fitted curve at half-maximal effect
Summary of the method: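 Measures cytotoxicity alongside the ER-alpha antagonist readout: VM7Luc4E2 cells, charcoal-stripped serum, 0.1 nM 17beta-estradiol final, 22 hr compound incubation at 37C, CellTiter-Fluor fluorescence.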

[15] = qHTS assay to identify small molecule antagonists of the androgen receptor (AR) signaling pathway using the MDA cell line in the presence of 0.5 nM R1881 - cell viability counter screen (AID 1259242); also: nearly all actives have a fitted effect of over 45% in size; also: potency is read from the fitted curve at half-maximal effect
Summary of the method: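 qHTS format. MDA-kb2 (MMTV-luc, AR/GR responsive) + cpd + 0.5 nM R1881 final, 16 hr 37C/0% CO2 → CellTiter-Fluor 30 min → fluorescence intensity.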

[16] = biological target: Androgen receptor (Homo sapiens) (UniProt P10275); assay: qHTS assay to identify small molecule antagonists of the androgen receptor (AR) signaling pathway using the MDA cell line in the presence of 0.5 nM R1881 (AID 1259243); also: nearly all actives have a fitted effect of over 50% in size; also: potency is read from the fitted curve at half-maximal effect
Summary of the method: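 Antagonist mode quantitative HTS in MDA-kb2 MMTV-luciferase cells, agonist R1881 at 0.5 nM final, 16 hr exposure at 37C and 0% CO2, luminescent detection.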

[17] = qHTS assay to identify small molecule agonists of the sonic hedgehog signaling (Shh) pathway - cell viability counter screen (AID 1259366); also: nearly all actives have a fitted effect of over 50% in size; also: potency is read from the fitted curve at half-maximal effect
Summary of the method: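 After a 4hr attachment at 37C, NIH/3T3 cells bearing an integrated Gli1-driven luciferase reporter were dosed with compounds. Treatment lasted 24hr, with the final hour including CellTiter-Fluor for a fluorescence viability measurement.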

[18] = A CellTox Green Cytotoxicity Assay to monitor cytotoxicity in HEK293 cells - 8 hour (AID 1224884); also: nearly all actives have a fitted effect of over 35% in size
Summary of the method: as §2

[19] = qHTS assay to identify small molecule phospholipidosis (PLD) inducers (AID 1259344; active = well fitted curve in the direction sought with a large enough effect; an effect the other way counts as inactive or inconclusive)
Summary of the method: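 After 4 h attachment on collagen I, HepG2 cells were dosed with compound alongside LipidTOX Red, kept 24 h at 37 C, fixed, and imaged for lamellar phospholipid pits.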

Chain of Androgen receptor (Homo sapiens) (P10275 whole entry, looked up): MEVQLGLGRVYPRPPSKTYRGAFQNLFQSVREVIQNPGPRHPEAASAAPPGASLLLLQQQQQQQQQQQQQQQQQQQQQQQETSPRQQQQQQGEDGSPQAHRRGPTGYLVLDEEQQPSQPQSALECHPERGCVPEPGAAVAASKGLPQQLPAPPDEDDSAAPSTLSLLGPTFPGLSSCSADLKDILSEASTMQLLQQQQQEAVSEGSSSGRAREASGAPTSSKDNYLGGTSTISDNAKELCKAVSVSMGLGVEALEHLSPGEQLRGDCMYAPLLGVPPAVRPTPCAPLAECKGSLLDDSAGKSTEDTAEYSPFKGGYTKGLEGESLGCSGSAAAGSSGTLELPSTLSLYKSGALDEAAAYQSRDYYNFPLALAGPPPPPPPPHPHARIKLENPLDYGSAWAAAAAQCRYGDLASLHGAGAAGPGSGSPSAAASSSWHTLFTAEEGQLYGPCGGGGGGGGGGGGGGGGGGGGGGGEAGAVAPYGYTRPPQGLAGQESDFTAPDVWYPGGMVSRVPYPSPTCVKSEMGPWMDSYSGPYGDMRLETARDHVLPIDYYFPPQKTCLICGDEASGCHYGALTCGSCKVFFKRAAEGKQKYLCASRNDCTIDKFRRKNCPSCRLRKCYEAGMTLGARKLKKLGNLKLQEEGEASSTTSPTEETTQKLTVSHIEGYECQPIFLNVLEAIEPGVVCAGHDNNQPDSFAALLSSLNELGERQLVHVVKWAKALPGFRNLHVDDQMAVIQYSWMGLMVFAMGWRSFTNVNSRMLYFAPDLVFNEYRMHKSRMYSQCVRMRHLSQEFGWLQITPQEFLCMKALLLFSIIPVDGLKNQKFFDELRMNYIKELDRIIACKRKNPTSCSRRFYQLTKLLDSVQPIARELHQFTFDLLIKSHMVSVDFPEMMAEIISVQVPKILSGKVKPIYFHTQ
Chain of Estrogen receptor (Homo sapiens) (P03372 whole entry, looked up): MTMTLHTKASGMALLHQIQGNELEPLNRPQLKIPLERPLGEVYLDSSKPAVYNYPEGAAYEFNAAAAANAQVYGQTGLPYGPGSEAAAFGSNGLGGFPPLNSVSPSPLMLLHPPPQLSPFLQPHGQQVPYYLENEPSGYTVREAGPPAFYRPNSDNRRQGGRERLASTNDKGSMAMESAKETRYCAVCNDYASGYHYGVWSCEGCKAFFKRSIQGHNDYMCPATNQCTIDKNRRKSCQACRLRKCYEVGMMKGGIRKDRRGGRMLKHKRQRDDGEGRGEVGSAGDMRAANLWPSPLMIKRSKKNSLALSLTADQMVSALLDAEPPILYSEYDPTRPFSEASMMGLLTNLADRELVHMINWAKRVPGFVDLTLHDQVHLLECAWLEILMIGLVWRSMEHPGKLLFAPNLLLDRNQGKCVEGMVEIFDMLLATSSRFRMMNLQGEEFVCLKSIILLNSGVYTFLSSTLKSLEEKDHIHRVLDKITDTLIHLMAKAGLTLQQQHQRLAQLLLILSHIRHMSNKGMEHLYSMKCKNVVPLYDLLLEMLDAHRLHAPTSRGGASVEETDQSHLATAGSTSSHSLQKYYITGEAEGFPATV

Structure (SMILES) | Potency [1] | Potency [2] | Potency [3] | Potency [4] | Potency [5] | Potency [6] | Potency [7] | Potency [8] | Potency [9] | Potency [10] | Potency [11] | Potency [12] | Potency [13] | Potency [14] | Potency [15] | Potency [16] | Potency [17] | Potency [18] | Potency [19]
CC(C)(C)C(O)/C(=C\c1ccc(Cl)cc1Cl)n1cncn1 (configuration not stated) | inactive | 59.3 µM (active) | 26.5 µM (active) | 47.1 µM (active) | inactive | inactive | inactive | 74 µM (active) | inactive | inactive | 65.9 µM (active) | inactive | – | – | – | – | – | – | –
CC(Cl)CN(C)C (configuration not stated) | inactive | inactive | – | – | – | inactive | inactive | inactive | – | inactive | inactive | inactive | inactive | inactive | inactive | inactive | inactive | – | –
O=S(=O)(c1ccc(Cl)cc1)c1ccc(Cl)cc1 | inactive | inactive | – | – | inactive | inactive | inactive | – | inactive | inactive | inactive | inactive | inactive | inactive | inactive | – | inactive | inactive | inactive
CC(=O)O[C@H]1CC[C@@]2(C)C(=CC[C@@H]3[C@@H]2CC[C@]2(C)C(=O)CC[C@@H]32)C1 | inactive | inactive | 54.9 µM (active) | – | inactive | inactive | inactive | inactive | inactive | inactive | inactive | inactive | inactive | inactive | inactive | 5.45 µM (active) | inactive | – | inactive
O=CC(Br)(Br)Br | inactive | 38.8 µM (active) | 2.45 µM (active) | inactive | inactive | inactive | inactive | inactive | – | inactive | 60.9 µM (active) | inactive | 48.8 µM (active) | – | 43.1 µM (active) | – | – | inactive | –
O=[N+]([O-])c1ccc2ccc3cccc4ccc1c2c34 | inactive | inactive | inactive | inactive | – | inactive | inactive | – | – | inactive | inactive | inactive | inactive | – | inactive | 0.863 µM (active) | inactive | – | –
Oc1ccc(C2(c3ccc(O)cc3)CCCCC2)cc1 | inactive | – | – | – | – | inactive | inactive | – | inactive | inactive | – | inactive | inactive | inactive | inactive | – | 25.9 µM (active) | – | –
ClC1=C(Cl)[C@]2(Cl)[C@@H]3[C@@H](Cl)[C@H](Cl)C[C@@H]3[C@@]1(Cl)C2(Cl)Cl | inactive | inactive | inactive | inactive | – | inactive | inactive | inactive | inactive | inactive | inactive | inactive | – | inactive | inactive | inactive | inactive | inactive | –
ClC(Cl)=C(c1ccc(Cl)cc1)c1ccc(Cl)cc1 | inactive | inactive | – | – | inactive | inactive | inactive | inactive | inactive | inactive | inactive | inactive | inactive | inactive | inactive | – | inactive | inactive | –
CCOCn1c(-c2ccc(Cl)cc2)c(C#N)c(Br)c1C(F)(F)F | inactive | 12.3 µM (active) | 4.9 µM (active) | 19.5 µM (active) | inactive | inactive | inactive | 1.93 µM (active) | inactive | inactive | – | inactive | – | – | 5.45 µM (active) | – | inactive | inactive | –
CCN(CC)c1c([N+](=O)[O-])cc(C(F)(F)F)c(N)c1[N+](=O)[O-] | inactive | – | 17.4 µM (active) | 6.92 µM (active) | inactive | inactive | – | – | – | inactive | inactive | inactive | – | inactive | inactive | 27.3 µM (active) | inactive | inactive | –
CC(C)(O)c1cnn2c(-c3ccc(F)c(-c4c(F)cccc4C#N)c3)cnc2n1 | inactive | inactive | 5.49 µM (active) | 6.16 µM (active) | inactive | – | inactive | – | inactive | inactive | – | – | inactive | inactive | inactive | 61.1 µM (active) | – | inactive | –
Nc1ccc(Cl)cc1C(=O)c1ccccc1 | inactive | inactive | – | – | – | inactive | inactive | inactive | inactive | inactive | – | inactive | inactive | inactive | inactive | – | inactive | – | –
CC1(c2ccc(Oc3ccccc3)cc2)OC(=O)N(Nc2ccccc2)C1=O (configuration not stated) | inactive | – | 43.9 µM (active) | – | – | inactive | – | 8.69 µM (active) | – | inactive | – | inactive | – | 21.8 µM (active) | 24.5 µM (active) | – | – | – | –
OC(Cc1ccccc1Cl)(Cn1cncn1)C1(Cl)CC1 (configuration not stated) | inactive | inactive | 54.9 µM (active) | – | inactive | 24.5 µM (active) | inactive | – | inactive | inactive | inactive | inactive | inactive | inactive | inactive | – | inactive | inactive | –
O=[N+]([O-])c1cc([N+](=O)[O-])c2ccccc2c1 | inactive | inactive | inactive | inactive | – | – | – | – | inactive | inactive | inactive | inactive | – | – | inactive | 4.33 µM (active) | inactive | – | –
BrC(Br)C(Br)(Br)Br | inactive | – | 24.7 µM (active) | – | – | inactive | inactive | inactive | inactive | inactive | inactive | inactive | – | inactive | inactive | – | – | inactive | –
ClCc1ccc(Cl)cc1Cl | inactive | inactive | inactive | inactive | – | inactive | inactive | inactive | inactive | inactive | inactive | inactive | inactive | inactive | inactive | – | – | – | –
C[C@]12CC[C@H]3[C@@H](CCC4=CC(=O)CC[C@@]43C)[C@@H]1CC[C@@H]2O | inactive | inactive | 54.6 µM (active) | inactive | inactive | 21.7 µM (active) | inactive | inactive | – | inactive | inactive | – | inactive | inactive | inactive | – | inactive | inactive | –
Cc1cc(N=Nc2ccccc2C)ccc1N | inactive | – | 21.9 µM (active) and 19.5 µM (active) | 21.9 µM (active) and 19.5 µM (active) | inactive | inactive | inactive | – | 8.63 µM (active) and 4.86 µM (active) | inactive | 27.3 µM (active) and 30.6 µM (active) | – | – | 24.3 µM (active) | – | 54.5 µM (active) and 48.6 µM (active) | 27.3 µM (active) and 30.6 µM (active) | inactive | –
OC(c1ccc(Cl)cc1)(c1ccc(Cl)cc1)C(Cl)(Cl)Cl | inactive | inactive | – | 49 µM (active) | inactive | inactive | inactive | inactive | inactive | – | inactive | inactive | inactive | inactive | inactive | – | – | inactive | –
ClCc1ccccc1CCl | inactive | – | – | inactive | inactive | inactive | inactive | inactive | inactive | inactive | inactive | inactive | inactive | inactive | inactive | – | inactive | – | –
Oc1ccc2ccc3cccc4ccc1c2c34 | inactive | 54.9 µM (active) | 15.5 µM (active) | 13.8 µM (active) | – | inactive | – | – | inactive | inactive | inactive | inactive | 49 µM (active) | inactive | inactive | – | inactive | – | –
CC1(C)CC/C(=C/c2ccc(Cl)cc2)C1(O)Cn1cncn1 (configuration not stated) | – | – | 24.4 µM (active) | – | – | inactive | inactive | 68.2 µM (active) | inactive | inactive | – | – | – | – | inactive | 1.21 µM (active) | 17.1 µM (active) | inactive | inactive
